Reference: PubChem BioAssay (NCATS)
Inconclusive results are not listed. The source made the active and inactive calls. The call rests on the fitted dose curve; in most records, active means well fitted cell-killing curve with a large enough effect; inconclusive means small, poorly fitted or top-dose-only effect; inactive means no such curve, though single readings can be large or run the other way.

Experiment: qHTS of pediatric cancer cell lines to identify multiple opportunities for drug repurposing: Primary screen for SK-N-SH cells (AID 1347098); further: nearly all actives have a fitted effect of over 65% in size
Details: SK-N-SH viability, CellTiter-Glo luminescence, 48 h; series mostly up to 57 µM; activity change, negative = cytotoxic: at the top concentration
Description: Drug repurposing or repositioning has been offered as a strategy for drug development in oncology programs. This approach has special potential for childhood cancers and other rare or orphan diseases, where the expected return on new drug development has been a disincentive to pharmaceuticals.
In this project we exploit the poly-pharmacology of drugs to discover new indications via phenotypic screening of a panel of 19 well-characterized cell lines derived from solid tumors seen in children and adolescents. The goal is to identify approved drugs with previously unrecognized anticancer properties that has the potential to reveal new mechanisms and biological processes involved in carcinogenesis or drug resistance. We employed a titration-based paradigm (quantitative high-throughput screening or qHTS), where all compounds were tested at multiple concentrations for their effect on cell viability. Concentration-response curves (CRCs) were derived directly from the primary screen, and both potency and efficacy values were used to identify compounds with robust bioactivity profiles. We screened the NIH Chemical Genomics Center (NCGC) Pharmaceutical Collection (NPC) and Mechanism Interrogation Plate (MIPE) small molecule collections of approved and investigational compounds against these cell lines; and measured metabolically active cells after 48 hours of compound treatment as a proxy for cell viability.
Assay Submitter: Nathalia J. Martinez, National Center for Advancing Translational Sciences, National Institutes of Health, Rockville, MD, USA; email: natalia.martinez@nih.gov
[1] Shen, M et al. Quantitative high-throughput phenotypic screening of pediatric cancer cell lines identifies multiple opportunities for drug repurposing. Oncotarget 2017 Dec 19;9(4):4758-4772. PMID 29435139.
The cells were obtained from University of North Carolina (UNC), Pediatric Preclinical Testing Program (PPT), and Coriell Institute (CI).
qHTS cell viability assay:
Cells were assayed in growth media at a density of 500-1,000 cells/well. Five microliters of cells were dispensed into 1,536-well, white, solid-bottom, TC-treated plates (Greiner Bio One) using a multidrop dispenser and incubated at 37 degrees C, 5% CO2, under a humidified atmosphere for 5 hours. Twenty-three nanoliters of compounds and controls (neutral control DMSO or positive control bortezomib at final concentration of 2.3 µM) were subsequently transferred by Kalypsys pintool. For primary screens, the MIPE collection was tested at 11-point dilutions (final concentrations range from 0.78 nM to 46 µM) and the NPC collection at 8-point dilutions (final concentrations range from 0.59 nM to 46 µM). Compounds tested in follow-up screens were assayed at 11-point dilutions. Cells were incubated for 48 hours, followed by addition of 3 µL of CellTiter-Glo (Promega). After a 15 min incubation at room temperature, samples were analyzed for luminescence intensity using a ViewLux High-throughput CCD imager equipped with clear filters.
On the % scale 0 is the no-effect control and ±100 the full control effect; potency means the concentration at half of the fitted maximal effect.

Row | SMILES | activity change, negative = cytotoxic | Potency
1 | CNC1(C)C2CCC(C2)C1(C)C (stereo not given) | 2.1% (inactive) | –
2 | CO[C@@]1(NC(=O)CSCC#N)C(=O)N2C(C(=O)O)=C(CSc3nnnn3C)CS[C@@H]21 | -7.73% (inactive) | –
3 | O=C(CCCN1CCC(O)(c2cccc(C(F)(F)F)c2)CC1)c1ccc(F)cc1 | -27.5% (inactive) | –
4 | O=C(O)CN(CCN(CC(=O)O)CC(=O)O)CCN(CC(=O)O)CC(=O)O | -3.66% [at 20 µM] (inactive) | –
5 | COC(=O)[C@@H](N)Cc1ccc(O)c(O)c1 | -20.6% (inactive) | –
6 | CCn1nc(C(=O)O)c(=O)c2cc3c(cc21)OCO3 | 231% (inactive) | –
7 | CCn1cc(C(=O)O)c(=O)c2cc3c(cc21)OCO3 | -4.1% [at 20 µM] (inactive) | –
8 | OCCN1CCN(CC/C=C2/c3ccccc3Sc3ccc(C(F)(F)F)cc32)CC1 | – | 13.7 µM (active)
9 | C#CCN(C)CCCOc1ccc(Cl)cc1Cl | -21.4% (inactive) | –
10 | CC(C)NCC(O)c1cc(O)cc(O)c1 (stereo not given) | -25.8% (inactive) | –
11 | C[C@]12CCC(=O)C=C1CC[C@@H]1[C@@H]2C(=O)C[C@@]2(C)[C@H]1CC[C@]2(O)C(=O)CO | 6.9% (inactive) | –
12 | Cc1ccc(S(=O)(=O)NC(=O)NN2CCCCCC2)cc1 | 2.56% (inactive) | –
13 | CC(C)[N+](C)(CCOC(=O)C1c2ccccc2Oc2ccccc21)C(C)C | 6.72% (inactive) | –
14 | CC(C)(C)c1ccc(C(=O)CCCN2CCC(OC(c3ccccc3)c3ccccc3)CC2)cc1 | 4.79% (inactive) | –
15 | CCCN(CCC)CCc1cccc2c1CC(=O)N2 | 0.33% (inactive) | –
16 | CCN1CCc2nc(N)oc2CC1 | -4.53% (inactive) | –
17 | COc1cc(Cc2cnc(N)nc2N)cc(OC)c1OC | -2.72% (inactive) | –
18 | NC(=Nc1ccccc1)Nc1ccccc1 | -18.9% (inactive) | –
19 | CC1=C(C)C(=O)C(CCCCC#CCCCC#CCO)=C(C)C1=O | -7.2% (inactive) | –
20 | O=c1[nH]c(=O)n([C@H]2C[C@H](O)[C@@H](CO)O2)cc1Br | -10.9% (inactive) | –

Row | SMILES | activity change, negative = cytotoxic | Potency
21 | NCCCNCCSP(=O)(O)O | -0.785% [at 11.4 µM] (inactive) | –
22 | CCN(CC)CCNC(=O)c1ccc(NC(C)=O)cc1 | -25.5% (inactive) | –
23 | NC(=O)c1cn(Cc2c(F)cccc2F)nn1 | -1.9% (inactive) | –
24 | NC1=NCC2c3ccccc3Cc3ccccc3N12 (stereo not given) | -22.9% (inactive) | –
25 | CN(C)C(=O)Oc1ccc[n+](C)c1 | 8.97% (inactive) | –
26 | COc1cc(C(=O)OCCCN2CCCN(CCCOC(=O)c3cc(OC)c(OC)c(OC)c3)CC2)cc(OC)c1OC | -60.4% (inactive) | –
27 | COCCc1ccc(OCC(O)CNC(C)C)cc1 (stereo not given) | -12.1% (inactive) | –
28 | CCNC(=O)N1CCN(CCCC(c2ccc(F)cc2)c2ccc(F)cc2)CC1 | – | 30.7 µM (active)
29 | CC(=O)Nc1nnc(S(N)(=O)=O)s1 | -14.2% (inactive) | –
30 | NC(=O)c1ncn([C@@H]2O[C@H](CO)[C@@H](O)[C@H]2O)c1O | -20.5% (inactive) | –
31 | Nc1c2c(nc3ccccc13)CCCC2O (stereo not given) | -10.1% (inactive) | –
32 | CCC(=O)c1ccc2c(c1)N(CCCN(C)C)c1ccccc1S2 | – | 34.4 µM (active)
33 | CNCCCN1c2ccccc2CCc2ccccc21 | – | 30.7 µM (active)
34 | CN(C(=O)CCCOc1ccc2[nH]c(=O)ccc2c1)C1CCCCC1 | -21.1% (inactive) | –
35 | NS(=O)(=O)c1cc2c(cc1Cl)NC(C1CC3C=CC1C3)NS2(=O)=O (stereo not given) | -19.2% (inactive) | –
36 | CC(C)(C)NCC(O)c1cc(O)cc(O)c1 (stereo not given) | -23.5% (inactive) | –
37 | NC(N)=NC(=O)Cc1c(Cl)cccc1Cl | -8.65% (inactive) | –
38 | O=C(O)CCCCCCCC(=O)O | -8.19% (inactive) | –
39 | Cc1nc2ccccn2c(=O)c1CCN1CCC(C(=O)c2ccc(F)cc2)CC1 | -21.6% (inactive) | –
40 | C[C@H](CS)C(=O)N1CCC[C@H]1C(=O)O | -8.97% (inactive) | –
